# In PubChem BioAssay AID1565 (Sanford-Burnham Center for Chemical Genomics, 2009):
# The whole screen tested about 290,000 compounds, of which about 3,200 (1.1%) were called active. For the sample, actives were picked, then their nearest neighbours and some compounds at random. Unmarked numbers belong to inactive results. No stated cut-off is given here; in the data, active means inhibition above about 60%; inactive means the rest.
# Target: Phosphoethanolamine/phosphocholine phosphatase (Homo sapiens) (UniProt Q8TCT1)
# Sequence (Q8TCT1 whole entry, looked up): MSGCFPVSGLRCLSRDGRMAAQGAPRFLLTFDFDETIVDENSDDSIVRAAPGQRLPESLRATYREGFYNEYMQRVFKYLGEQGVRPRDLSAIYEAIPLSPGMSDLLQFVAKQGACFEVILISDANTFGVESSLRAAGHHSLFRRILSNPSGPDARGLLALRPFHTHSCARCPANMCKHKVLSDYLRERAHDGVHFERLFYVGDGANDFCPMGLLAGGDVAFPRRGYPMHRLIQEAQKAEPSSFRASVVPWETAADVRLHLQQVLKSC
# Assay: PubChem AID 1565
# Settings: recombinant PHOSPHO1, absorbance phosphatase assay; at 13.3 µM; hits give high values
row,Structure (SMILES),inhibition
1,COc1ccc(OC)c(CNC(=O)Cn2nc(C)c3c(C)n(-c4ccc(C)cc4)nc3c2=O)c1,24%
2,O=C(NNC(=S)Nc1ccc(F)cc1)[C@H]1C[C@@H]1c1ccccc1,76.8% (active)
3,CCCC(C)NC(=O)C1CCN(C(=O)C2CC(=O)N(c3ccc(C)cc3)C2)CC1 (configuration not stated),14.2%
4,Cc1ccc(NC(=O)COC(=O)C2C3CC4OC(=O)C2C4C3)cc1Cl (configuration not stated),23.2%
5,CCOc1ccccc1Nc1nnc(SCc2ccc(C(=O)OC)o2)s1,48.3%
6,Cc1ccc(CC2C(=O)N(c3ccc(F)cc3)C(=O)C2C)cc1 (configuration not stated),-2.6%
7,COCCCn1c(SCC(=O)Nc2ccccc2)nnc1-c1ccncc1,-12.8%
8,Nc1ccc(-c2nnc(-c3ccc(-c4ccccc4)cc3)o2)cc1,71.5% (active)
9,CCn1c(SCC(=O)c2ccc3ccccc3c2)nnc1-c1cccs1,17.7%
10,Cc1ccc(OCc2n[nH]c(=S)n2-c2ccc(C)cc2)cc1,-0.8%
11,Cc1cccc(N2Cc3ccccc3C2=NC(=O)c2ccc(Cl)nc2)c1,-3.9%
12,COC(=O)c1ccc(CN2CCCC(C(=O)Nc3cccc(-n4cnnn4)c3)C2)cc1 (configuration not stated),22.6%
13,Cc1ccccc1OCC(=O)NNC(=O)c1cc(S(=O)(=O)N(C)C)ccc1N1CCCC1,33.4%
14,CC(=O)c1cc(C#N)c(N2CCCCC2)nc1C,1.5%
15,CC(=O)N1CCC(C(=O)OCc2ccc(Cl)cc2)(c2ccccc2)CC1,40%
16,CN(c1ccccc1)S(=O)(=O)c1ccc2[nH]c(=O)[nH]c2c1,2.8%
17,COc1ccc(-n2c(-c3ccc(OC)c(OC)c3)n[nH]c2=S)cc1,-135%
18,Cc1cccc(NS(=O)(=O)c2ccc(C(=O)NCC(C)(C)N3CCOCC3)cc2)c1C,65.4% (active)
19,COC(=O)c1ccc(CNC(=O)C2CCC(=O)N(Cc3ccccn3)C2)cc1 (configuration not stated),11.9%
20,CC1CCCCC1NC(=O)CSc1nnc(N)s1 (configuration not stated),-3.4%
21,C=CCn1c(SCn2nnc3ccccc3c2=O)nnc1-c1ccc(Cl)cc1,94.8% (active)
22,Oc1ccccc1/C=N/n1c(-c2cccs2)n[nH]c1=S,106% (active)
23,COc1ccc(NC(=O)C2CCC(CNS(=O)(=O)c3csc(C(N)=O)c3)CC2)cc1OC (configuration not stated),48.8%
24,COc1ccc(C2CC(=O)NC(=O)C2)cc1,22.9%

row,Structure (SMILES),inhibition
1,O=C(NC1CC1)c1ccc2c(c1)NC(=O)c1ccccc1S2,0.7%
2,Cc1cc(-c2ccc(C)c(S(=O)(=O)Nc3ccc(S(N)(=O)=O)cc3)c2)on1,44.5%
3,CCCCCCC(=O)Nc1nc(C)c(-c2csc(Nc3cc(Cl)ccc3OC)n2)s1,96.2% (active)
4,Cc1ccc(NC(=O)CSc2sc3c(O)cc(=O)[nH]c3c2C#N)cc1C,19.4%
5,Cc1ccc2nc(N3C(=O)C(O)=C(C(=O)c4ccco4)C3c3cccc(O)c3)sc2c1 (configuration not stated),40.5%
6,Cn1c(-c2sccc2OCc2cccc(C(F)(F)F)c2)n[nH]c1=S,36.7%
7,CC1CCN(CC(O)COc2ccc(C(=O)c3ccccc3)cc2)CC1 (configuration not stated),8.5%
8,Cc1c(S(=O)(=O)NC(C)c2ccccc2)c(=O)n(C)c(=O)n1C (configuration not stated),-5.4%
9,O=C(c1ccccc1)c1ccc(C(=O)N2CCN(c3ccccc3)CC2)cc1,70.6% (active)
10,O=C(CN1CCN(C/C=C/c2ccccc2)CC1)Nc1ccc(F)cc1F,35.8%
11,Cc1ccc(-c2n[nH]c(=S)n2/N=C/c2cc3c(cc2[N+](=O)[O-])OCO3)cc1,99.7% (active)
12,O=c1ccc(-c2ccc(S(=O)(=O)Nc3ccccc3)o2)n[nH]1,1%
13,Cc1cccc(C)c1OCCN1CCOCC1,24.1%
14,CCN1CCN(C(c2cccnc2)c2cc(Cl)c3cccnc3c2O)CC1 (configuration not stated),98.8% (active)
15,CN(NS(=O)(=O)c1cccs1)c1ncc(C(F)(F)F)cc1Cl,33.5%
16,CCOC(=O)CNC(=O)CSc1nnc(COc2ccc(Cl)cc2)n1CC,95.8% (active)
17,Cc1nnc(SCC(=O)N2CCN(c3ccccc3)CC2)n1-c1ccccc1,68.4% (active)
18,C=CCn1c(CNS(=O)(=O)c2ccc(Br)cc2)nnc1SC,38.1%
19,O=C(CNc1cccc(S(=O)(=O)N2CCCCC2)c1)Nc1ccccc1F,42.8%
20,Cc1ccc(-c2csc3nnc(SCC(=O)NCc4ccco4)n23)cc1,17.6%
21,C/C(=C\c1ccccc1)C1NC(=O)c2c(sc3c2CCCC3)N1 (configuration not stated),12.2%
22,CCCCNC(=O)CSc1nc2ccc(NC(=O)CSc3nnc(N)s3)cc2s1,-25.6%
23,Oc1c(C(c2ccccn2)N2CCOCC2)ccc2cccnc12 (configuration not stated),92.7% (active)
